Sm TGR inh – qHTS Assay for the Inhibitors of Schistosoma Mansoni Peroxiredoxins. purified TGR, DTNB reduction, TNB absorbance 405 nm. Potency, µM (doses to about 114 µM), most hits filed as inhibitors. hit rate 3% among 360,000; active means well fitted inhibition curve with a large enough effect; inconclusive means small, poorly fitted or top-dose-only effect; inactive means no such curve, though single readings can be large or run the other way; further: nearly all actives have a fitted effect of over 60% in size
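First, TGR (20 nM dispensed) and NADPH were mixed with compound. Second, a 15 min room-temperature incubation followed. Third, further NADPH and then DTNB were added to start the reaction. Finally, TNB absorbance was monitored kinetically.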
SARS PLP yeast – qHTS of Yeast-based Assay for SARS-CoV PLP | S. cerevisiae expressing SARS-CoV PLpro, growth rescue | Potency, µM (doses to about 32.9 µM), actives largely listed as activators | hit rate 0.19% among 330,000; calls by dose curve; further: nearly all actives have a fitted effect of over 55% in size
Large screens that a line does not name were inactive. Shown are actives, neighbours in structure and some others; about 3% of the full set was active somewhere.

Cc1ccccc1NC(=O)CCN1C(=O)c2ccccc2Sc2ncccc21	none (no result: SARS PLP yeast)
Cc1cccc(CCNC(=O)C2CCC(CNS(=O)(=O)c3ccccc3)CC2)c1 (centres undefined)	none (no result: SARS PLP yeast)
Cn1c2cc(B(O)O)sc2c2cnn(Cc3c(F)cccc3Cl)c(=O)c21	none
Cc1ccc(N2CC(C(=O)OCC(=O)Nc3ccccc3F)CC2=O)cc1 (centres undefined)	none
COc1ccccc1C(=O)N(Cc1ccco1)C1CCS(=O)(=O)C1 (centres undefined)	Sm TGR inh 35µM
CC(C)N=C1NN=C(c2cccs2)C(CC(=O)O)S1 (centres undefined)	Sm TGR inh 16µM
COc1cccc(CNC(=O)CCCn2c(=O)c3cccn3c3ccc(F)cc32)c1OC	none (no result: SARS PLP yeast)
c1cncc(C(c2nnnn2C2CCCCC2)N2CCCCC2)c1 (centres undefined)	none
COc1ccc(C2=NO[C@@](CC(=O)O)(C(=O)Nc3ccc4c(c3)OCCO4)C2)cc1	Sm TGR inh 22µM
CCN(CC)/C(Sc1ccccc1)=C(/C(Cl)=C(Cl)Cl)[N+](=O)[O-]	Sm TGR inh 56.2µM
CCN(CC)c1ccc(/C=N/NC(=S)NC)c(O)c1	none
COc1ccc(/C=N/NC(=O)c2nc(-c3ccccc3)n(-c3ccccc3)n2)cc1	none
CN(C)CCCNC(=O)/C(=C/c1ccc(-c2ccc([N+](=O)[O-])cc2)o1)NC(=O)c1ccccc1	none
COCCNC(=O)CCn1c(=O)[nH]c2cc(OC)c(OC)cc2c1=O	none (no result: SARS PLP yeast)
COc1ccc(CCn2c(-c3ccco3)nc3nc4ccccc4nc32)cc1	Sm TGR inh 50µM
CCC1(c2ccccc2)NC(=O)N(CC(=O)Nc2cc(S(=O)(=O)N3CCCCC3)ccc2N(C)C)C1=O (centres undefined)	none
CCc1ccc(S(=O)(=O)c2nnn3c2nc(NCCNC(C)=O)c2cc(Cl)ccc23)cc1	none (no result: SARS PLP yeast)
CN(/N=C/c1ccco1)C1=NS(=O)(=O)c2ccccc21	none
Cc1cc2c(cc3c(SCc4ccc(Cl)cc4)nncn32)o1	none (no result: SARS PLP yeast)
Cc1oc(-c2ccc(Cl)cc2)nc1CS(=O)CC(=O)NCc1ccccn1 (centres undefined)	Sm TGR inh 40µM
Cc1cc(O)c(C(c2ccc(Cl)cc2)N2CCN(c3ccccc3)CC2)c(=O)n1Cc1ccco1 (centres undefined)	Sm TGR inh 5.01µM (no result: SARS PLP yeast)
O=C(CN(c1ccccc1)S(=O)(=O)c1ccccc1)NCCSCc1ccco1	none
CCN(CC)c1ccc(CNS(=O)(=O)c2cc3c(cc2C)NC(=O)CO3)cc1	none (no result: SARS PLP yeast)
CC(NC(=O)Cc1ccccc1)C(=O)O (centres undefined)	Sm TGR inh 50µM
Cc1cccc(/C=C/C(=O)c2ccc([N+](=O)[O-])o2)c1	Sm TGR inh 1.6µM
CCOC(=O)c1c(-c2cccs2)csc1NC(=O)CN1CCOCC1	none
CC(=O)c1ccc(N2C(=O)N(Cc3cc(C)ccc3C)c3ccccc3S2(=O)=O)cc1	none (no result: SARS PLP yeast)
Cc1[nH]n(-c2ccccc2)c(=O)c1C(C[N+](=O)[O-])c1ccccc1Cl (centres undefined)	none
CC(C)Cn1c(=O)c2ccccc2n2c(CCC(=O)N3CCN(c4ccccc4)CC3)nnc12	none (no result: SARS PLP yeast)
O=C1c2cccnc2C(O)N1Cc1ccco1 (centres undefined)	Sm TGR inh inconclusive
CCC(=O)N1CCc2cc(Br)cc(S(=O)(=O)CCC(=O)Nc3ccc(CC)cc3)c21	none (no result: SARS PLP yeast)
O=C(NCCc1ccc(Cl)cc1)c1ccc(Cn2c(=O)c3cccn3c3cccnc32)cc1	none (no result: SARS PLP yeast)
Cc1ccc(Cl)cc1NC(=O)Nc1cn(CC(C)C)c(=O)c2ccccc12	none (no result: SARS PLP yeast)
CN(C)CCCNC(=S)N(CCN(C)C)Cc1cc2cc3c(cc2[nH]c1=O)OCCO3	Sm TGR inh 45µM
CC(=O)c1ccc(NC(=S)Nc2ccc3cn[nH]c3c2)cc1	Sm TGR inh 20µM
Cc1cc2oc(=O)c(CC(=O)O)c(C)c2c2occ(-c3ccc(F)cc3)c12	none (no result: SARS PLP yeast)
COC(=O)/C(=C/c1cn(C(C)=O)c2ccccc12)[N+](=O)[O-]	Sm TGR inh 3.5µM
Cn1c(CNC(=O)c2ccco2)nnc1SCC(=O)c1ccc(F)cc1	Sm TGR inh 10µM, SARS PLP yeast inconclusive
COC(=O)c1sc2cccc(F)c2c1S(=O)(=O)NCc1ccc(Cl)cc1	none (no result: SARS PLP yeast)
CCCn1c(NCc2ccc3c(c2)OCO3)nc2ccccc21	Sm TGR inh 89.1µM
Cc1[nH]c(C)c2c(=O)n(Cc3ccc(Cl)cc3)ncc12	none
O=CN/C=C/c1cc(O)ccc1O	Sm TGR inh 6.31µM
COc1ccccc1N1C(=O)C2CC(C)=C(C)CC2C1=O (centres undefined)	none
Cc1c(C(=O)Nc2ccccc2Cl)sc2ncnc(N(C)C3CCCCC3)c12	none (no result: SARS PLP yeast)

Bioassay records (PubChem BioAssay)
